Bioassay records from PubChem BioAssay.
FAS TE block: blocks the thioesterase domain of human fatty acid synthase | P49327 | recombinant FAS-TE, OMFH fluorogenic substrate, fluorescence endpoint | inhibition, % at 15 µM | actives 0.67% (n = 360,000) | AID 602261;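 active means compounds whose normalised, plate-corrected inhibition of enzyme fluorescence in the single-dose primary screen is 50% or more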;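 further: 0% = DMSO with enzyme and 100% = substrate without enzyme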
HGIII-sPLA2 inh: Inhibits HGIII-sPLA2 liposome hydrolysis, primary screen; AID 743126; Q9NZ20; inhibition, % at 12.2 µM; actives 0.56% (n = 370,000); QFRET BODIPY PC-A2 liposome hydrolysis, fluorescence;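 active means inhibition above mean plus 3 SD of compounds lying within the high and low control bounds, cut at about 19% in these data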;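 further: 0% = median of test compound wells and 100% = no enzyme DMSO wells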
GRIN3A LBD mod: modulators (binders) of human NR3A ligand-binding domain; actives 2.5% (n = 340,000); NR3A LBD differential scanning fluorimetry, Tm shift; 0% = protein alone, 100% = glycine-bound protein; Tm shift relative to glycine control, % at 25 µM;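 active means melting temperature shift of at least 10% of the positive control shift, at one fixed dose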
ADAM17 inh: inhibitors of human ADAM17. P78536. recombinant ADAM17, EDANS/DABCYL FRET peptide cleavage. inhibition, % at 6.95 µM. actives 0.83% (n = 370,000). AID 720648;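 active means inhibition above the mean of compounds lying between control limits plus 3 SD, set per campaign, cut at about 8.5% in these data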;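 further: 0% = DMSO-only wells as the low control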
Target sequence (P78536 215-824 limits assumed): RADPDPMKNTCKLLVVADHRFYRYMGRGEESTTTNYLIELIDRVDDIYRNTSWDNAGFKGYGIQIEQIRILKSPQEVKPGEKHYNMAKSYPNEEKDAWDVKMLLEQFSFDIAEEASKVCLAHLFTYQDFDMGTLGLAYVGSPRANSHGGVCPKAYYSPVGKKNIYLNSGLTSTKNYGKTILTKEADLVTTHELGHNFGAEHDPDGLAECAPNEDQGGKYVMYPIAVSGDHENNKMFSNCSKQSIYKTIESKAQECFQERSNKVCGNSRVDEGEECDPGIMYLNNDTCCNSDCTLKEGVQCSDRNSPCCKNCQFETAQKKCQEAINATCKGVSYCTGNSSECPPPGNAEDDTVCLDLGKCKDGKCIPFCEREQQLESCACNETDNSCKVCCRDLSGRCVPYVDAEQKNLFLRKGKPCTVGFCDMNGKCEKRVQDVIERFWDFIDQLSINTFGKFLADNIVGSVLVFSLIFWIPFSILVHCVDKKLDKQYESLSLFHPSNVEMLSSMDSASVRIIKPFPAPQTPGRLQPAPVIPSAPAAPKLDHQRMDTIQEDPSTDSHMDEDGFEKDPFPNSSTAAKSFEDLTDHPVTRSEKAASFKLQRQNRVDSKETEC
ADAM10 inh: ADAM10 inhibition, QFRET primary screen; O14672; recombinant ADAM10, EDANS/DABCYL FRET peptide cleavage, 3 h; inhibition, % at 7 µM; actives 0.62% (n = 370,000); AID 720582;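 active means inhibition above a per-campaign cutoff equal to the mean of compounds falling between control-based bounds plus 3 SD, cut at about 20% in these data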;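 further: 0% = DMSO wells while the 100% control is not disclosed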
FAS-TE inh conf: FAS thioesterase (human) inhibition, confirmation. recombinant FAS-TE, OMFH fluorogenic substrate, fluorescence. inhibition, % at 15 µM. actives 45% (n = 2,300). shares compounds with FAS TE block;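 active means compounds inhibiting the enzyme by at least 50% at 15 µM in any one of the replicates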;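 further: 0% = enzyme with DMSO only and 100% = wells lacking enzyme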
Numbers without * were called inactive; . = no result given. A selection: hits, their analogues and other compounds. The true share with any hit is near 4.3%.

SMILES	FAS TE block	HGIII-sPLA2 inh	GRIN3A LBD mod	ADAM17 inh	ADAM10 inh	FAS-TE inh conf
O=[N+]([O-])c1ccc(S(=O)(=O)N/N=C/c2ccc3c(c2)OCO3)cc1	72*	0	-4	-3	-5	74*
O=C(c1cc(Cl)cc(Cl)c1)N1CCC(Oc2cccnc2)CC1	.	-6	.	0	-4	.
CCOC(=O)N1CCN(C(=O)C[C@H]2C[C@@]3(C(=O)OC)C(=C[C@H](COCc4ccccc4)O[C@@H]3C)N(Cc3ccccc3)C2=O)CC1	.	-7	.	1	4	.
O=C(CSc1ccc(Cl)cc1)Nc1ccc(N2CCN(C(=O)c3ccco3)CC2)cc1	12	7	1	4	-1	.
NC(=O)CSc1nnc(-c2ccco2)n1-c1ccccc1	-3	3	-1	0	8	.
CS(=O)(=O)c1ccc(-c2csc(C(O)c3cccc(Cl)c3)n2)cc1 (configuration not stated)	52*	-6	.	-3	-2	17
CCOC(=O)[C@]12CCCC=C1N(CCCOC)C(=O)[C@@H]2CC(=O)N1CCCC1	.	6	.	-1	-2	.
O=C(NCC1CCN(C(=O)C(=O)c2cc3ccccc3o2)CC1)c1ccc2c(c1)OCCCO2	.	3	.	-3	-10	.
COC(=O)N1C(=O)[C@](c2ccc(OC)cc2)(C(C)C)N1C(=O)OC	72*	5	-1	-1	-3	82*
CC(=O)c1cccc(NC(=O)c2ccc(Br)o2)c1	-3	-2	-2	-5	1	.
CS(=O)(=O)c1ccccc1C(=O)Nc1ccc(-c2nc3ccccc3o2)cc1	2	-27	-3	-2	-5	.
COc1ccc(NC(=O)CC(Cc2ccccc2)C(=O)O)cc1 (configuration not stated)	-8	4	0	0	0	.
O=C(C1=C(O)C(=O)N(c2ncccn2)C1c1ccc(Cl)cc1)c1ccco1 (configuration not stated)	3	-4	-1	-2	2	.
O=C(Nc1cccs1)OC1CC2CC1[C@H]1CCCCN1C2 (some centres not stated)	.	0	.	1	2	.
Cc1ccc(C)c(CN2C(=O)c3ccccc3S(=O)c3ccc(C(=O)N4CCN(c5ccccn5)CC4)cc32)c1 (configuration not stated)	72*	-15	0	6	15	38
CCOc1cc(/C=C(\C#N)C(=O)Nc2ccccc2C(=O)O)ccc1OC(=O)c1ccc(C)cc1	80*	2	-1	2	1	-8
COc1ccc(CN2CC(=O)N3[C@H]4c5ccc(OC)cc5OC[C@@H]4[C@H](c4ccccc4)[C@]3(C)C2=O)cc1	66*	-6	-1	3	12	18
O=C(N/C(=C/C=C/c1ccccc1)C(=O)N1CCCCC1)c1ccc([N+](=O)[O-])cc1	92*	-5	-2	3	1	94*
C[C@@]12C(=O)Nc3cc(Cl)ccc3C(=O)N1[C@H]1c3cc(Br)ccc3OC[C@@H]1[C@@H]2c1ccccc1	80*	1	-9	-3	-1	8
Cc1ccc2c(C)nc(N/C(N)=N/S(=O)(=O)c3ccc([N+](=O)[O-])cc3)nc2c1	52*	4	-1	-2	12	58*
COc1ccc(/C=C/C(=O)Oc2cccc(/C=N/NC(=O)c3cccc(F)c3)c2)cc1	14	-2	1	-1	4	.
NC(=O)c1ccc(C(F)(F)F)n(Cc2c(Cl)cccc2Cl)c1=O	50*	-12	-10	1	13	41
COC(=O)c1ccccc1NC(=S)NC(NC(=O)c1ccco1)C(Cl)(Cl)Cl (configuration not stated)	50*	.	-18	.	.	42
O=C(Nc1nnc(C2=COCCO2)o1)c1cccc([N+](=O)[O-])c1	-4	9	2	-2	2	.
Cc1ccc(Sc2ncccc2COC(=O)Nc2c(C)cccc2C)cc1	22	-6	7	7	16	.
SMILES	FAS TE block	HGIII-sPLA2 inh	GRIN3A LBD mod	ADAM17 inh	ADAM10 inh	FAS-TE inh conf
O=C(NNS(=O)(=O)c1ccc([N+](=O)[O-])cc1)c1cnn(-c2ccccc2)c1-n1cccc1	65*	-21	0	-4	-9	75*
O=S(=O)(c1ccc(Cl)cc1)N1CCCC(c2nc(-c3ccc(F)cc3)no2)C1 (configuration not stated)	64*	3	2	-3	-1	46*
C#CCN1CC(N(C)CCOC(=O)c2cc3ccccc3[nH]2)CS1(=O)=O (configuration not stated)	.	-1	.	-4	-6	.
CC(C)(C)c1ccc(OCCC(=O)OCC(=O)NCc2ccccc2)cc1	65*	-3	2	3	8	67*
COC(=O)C1=C(C(=O)OC)[C@@H]2N(Cc3ccccc3)c3ccccc3[C@@]23C[C@@H](C(=O)OC)N(C(=O)CC(C)C)C3=N1	77*	-3	-2	4	6	28
O=C(Nc1cc([N+](=O)[O-])ccc1O)c1cccc([N+](=O)[O-])c1	16	2	-4	-4	2	.
O=C(C[C@H]1C[C@H](C(=O)N2CCOCC2)[C@@]2(CCC3CCCC3)c3[nH]c4cc(-c5ccco5)ccc4c3CCN2C1=O)NCCc1ccccn1	64*	-16	-1	-108	-377	71*
O=C(/C=C/c1cccs1)N1CCC2(CC1)Oc1ccc(Cl)cc1C(=O)C21CC(c2ccc(Cl)cc2)=NO1 (configuration not stated)	50*	0	1	3	10	12
C=CCN1C(=O)[C@@H](CC(=O)N2CCOCC2)[C@]2(C(=O)OCC)CCCCC/C=C/12	.	15	.	0	-8	.
C[C@H]1COc2cccc(N3CCCC3)c2S(=O)(=O)N1C	.	-3	.	-4	-2	.
COc1ccc(-c2csc(NC(=O)CSCC(=O)Nc3cc(C)on3)n2)c(OC)c1	-2	-3	1	-2	-3	.
CC(C)n1c(O)c(N=NC(=O)CNC(=O)Cc2ccc(Cl)cc2)c2ccccc21	16	-14	1	3	6	.
COc1cc(OC)c(N(C)S(=O)(=O)c2cccc(C(=O)OCC(=O)N(C)C3CCCCC3)c2)cc1Cl	66*	-7	3	-3	-1	11
O=C(/C=C/c1cccs1)N1CCC2(CC1)Oc1ccc(F)cc1C(=O)C21CC(c2ccc(Cl)cc2)=NO1 (configuration not stated)	62*	0	1	-4	-6	-5
